Data reported in article PMC5540273 (PLoS ONE, 2017).

Assays:
Conditions in all cases: concentration: 1 μM, replicates: in singlicate; n = 1
NEK4 = system: NEK4
NEK5 = system: NEK5
NEK6 = system: NEK6
NEK7 = system: NEK7
NEK9 = system: NEK9
NIK = system: T1, NIK
T1 construct: gene MAP3K14

NIM1 = system: T2, NIM1
T2 construct: gene MGC42105

NLK = system: NLK
OSR1 = system: T3, OSR1
T3 construct: gene OXSR1

PAK1 = system: PAK1
PAK2 = system: PAK2
PAK3 = system: PAK3
PAK4 = system: PAK4
PAK6 = system: PAK6
PAK7 = system: PAK7
PCTK1 = system: T4, PCTK1
T4 construct: gene CDK16

PCTK2 = system: T5, PCTK2
T5 construct: gene CDK17

PCTK3 = system: T6, PCTK3
T6 construct: gene CDK18

PDGFRA = system: PDGFRA
PDGFRB = system: PDGFRB
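Note: KINOMEscan kinase panel screen.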

SMILES	%Inh (NEK4) [%]	%Inh (NEK5) [%]	%Inh (NEK6) [%]	%Inh (NEK7) [%]	%Inh (NEK9) [%]	%Inh (NIK) [%]	%Inh (NIM1) [%]	%Inh (NLK) [%]	%Inh (OSR1) [%]	%Inh (PAK1) [%]	%Inh (PAK2) [%]	%Inh (PAK3) [%]	%Inh (PAK4) [%]	%Inh (PAK6) [%]	%Inh (PAK7) [%]	%Inh (PCTK1) [%]	%Inh (PCTK2) [%]	%Inh (PCTK3) [%]	%Inh (PDGFRA) [%]	%Inh (PDGFRB) [%]
O=C(Nc1n[nH]c2cc(-c3ccccc3F)ccc12)C1CC1 [SB-733371]	0	0	0	11	0	0	0	15	0	0	0	0	0	0	9	0	9	0	16	46
CCn1c(-c2nonc2N)nc2ccccc21 [SB-693162/GW549034]	11	18	17	12	0	24	2	0	24	0	27	0	0	11	11	4	0	16	41	0
Cc1cc(Nc2nc(-c3cccc(C)n3)nc3ccccc23)ccn1 [GW872411]	0	6	0	0	0	16	0	0	0	0	15	0	0	0	17	0	0	0	0	0
CCCNC(=O)Nc1ccc(Oc2ncnc3ccn(C)c23)cc1	0	0	13	0	11	0	0	0	17	17	30	0	0	12	5	15	8	0	54	46
Cn1c(=O)c(F)c(Nc2ccc(I)cc2F)c2c(=O)n(OC[C@H](O)CO)cnc21	0	4	30	0	0	0	0	0	0	0	7	1	8	20	0	0	11	5	0	11
Cc1cccc(-c2nc(Nc3ccc4c(cnn4C)c3)c3ccccc3n2)n1 [GW876731]	0	49	12	2	5	11	16	25	0	6	33	0	17	14	0	0	0	11	9	1
COc1cc(Nc2nccc(N3CCC(NC(=O)C(C)c4ccc(Cl)cc4)C3)n2)cc(OC)c1OC (stereo not drawn) [GSK1379757]	0	95.5	0	0	19	0	0	0	0	10	11	22	0	0	0	0	0	0	0	14
Cc1c(Cn2c(C)nn3c(=O)cc(N4CCO[C@H](C)C4)nc23)cccc1C(F)(F)F [GSK2373690]	31	0	1	0	0	2	0	27	22	0	3	7	0	0	0	0	0	26	0	14
COc1ccc(CNC(=O)NC2CCN(c3ccnc(Nc4ccc(F)cc4)n3)C2)cc1 (stereo not drawn) [GSK1379706]	0	35	21	0	0	26	0	37	0	0	0	0	0	0	3	0	18	39	14	43
Nc1nc(-c2ccccc2F)c(-c2ccnc3ccccc23)s1 [GW560459]	0	0	0	8	53	17	22	27	4	18	18	14	0	0	0	9	0	13	0	6
O=C1NC(=O)C(c2ccccc2)=C1Nc1cccc(O)c1 [SB-390534]	13	0	0	14	0	3	100	0	0	0	16	26	0	0	0	0	6	0	0	0
COc1cccc(C2=C(Nc3cccc(C(=O)O)c3)C(=O)NC2=O)c1 [SB-390770]	0	14	1	0	9	0	0	8	16	0	0	25	0	0	0	0	0	0	3	0
COc1ccc(-c2coc3ccc(-c4nnc(SCc5cccc(C#N)c5)o4)cc23)cc1	3	0	16	0	0	2	5	0	0	18	34	0	14	19	15	0	0	2	20	10
Nc1nc(N)c2nc(-c3ccccc3)[nH]c2n1 [SKF-12778]	8	10	5	9	6	0	0	2	22	0	0	0	13	0	5	5	0	0	0	14
O=C(NCc1cccs1)c1cc(C(=O)c2c(Cl)cccc2Cl)c[nH]1 [GW823670]	0	17	0	0	0	0	2	0	0	5	38	10	0	0	0	0	0	13	0	0
Cl.c1ccc(Cn2cnc3cc(Nc4ncnc5ccccc45)ccc32)cc1 [GW272142]	0	16	0	0	7	14	0	0	26	0	0	0	0	58	9	0	0	29	0	6
Cc1nnc(-c2ccc3ncn(-c4ccc(S(C)=O)cc4)c3c2)o1 (stereo not drawn)	0	0	17	2	13	3	0	0	0	8	14	0	2	4	2	0	0	14	17	30
CC(C)(C)c1ccc(C(=O)Nc2cn3cc(-c4ccccc4)ccc3n2)cc1	0	0	0	0	0	0	19	0	0	0	0	8	1	0	6	0	0	0	41	93
Cc1ccc(Oc2ccc(Nc3ncnc4cc[nH]c34)cc2C)cn1	3	0	17	10	5	0	58	0	0	37	37	4	25	27	0	0	8	2	49	21
CN1C(=O)C(Nc2ccccc2)=C(c2ccccc2)C1=O [SB-300079]	0	0	0	0	0	32	19	0	0	0	0	0	0	0	0	0	0	12	0	24
CN(C)c1cc(-c2ccc3c(N)n[nH]c3c2)nc(N)n1 [GSK2219329]	0	2	0	0	0	0	21	1	0	9	0	0	0	0	15	0	0	0	0	9
